Records with an inconclusive call do not appear. Activity calls are given as the source filed them. The call rests on the fitted dose curve; in most records, active means well fitted inhibition curve with a large enough effect; inconclusive means small, poorly fitted or top-dose-only effect; inactive means flat fitted curve, though single readings scatter.

The test system of this assay is NIH3T3. The assay can be described thus: Cytotoxic Profiling of Annotated Libraries Using Quantitative High-Throughput Screening (AID 1296008). Further: nearly all actives have a fitted effect of over 60% in size. The settings on record: Five cell lines viability, CellTiter-Glo ATP luminescence, 48-72 h; max response: active compounds read low. The gist of the method: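 Cytotoxicity was measured as CellTiter-Glo ATP luminescence, read after 10 min at room temperature. Compound treatment of the cells lasted 48 or 72 hr at 37 degrees Celsius in a qHTS format.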
With `NCCCCN(Cc1nc2ccccc2[nH]1)[C@H]1CCCc2cccnc21`, the call was inactive.
Turning to `COc1cc(/C=C/C(=O)OC[C@H]2O[C@@H](OC3CC(C)=C(C(=O)O)C(C)(C)C3)[C@H](O)[C@@H](O)[C@@H]2O)cc(OC)c1O` (stereo not given in full), the call was inactive.
On to `CC1CCC2(NC1)OC1C(O)C3C4CCC5CC(O[C@@H]6O[C@H](CO)[C@@H](O)[C@H](O)[C@H]6O[C@@H]6O[C@@H](C)[C@H](O)[C@@H](O)[C@H]6O)CCC5(C)C4CCC3(C)C1C2C` (stereo not given in full), for which the result was inactive.
Then `O=C(O)CCc1c(C(=O)O)[nH]c2cc(Cl)cc(Cl)c12`, with “inactive”; and `C=C(C(=O)OC)[C@]12O[C@@](C)(CC[C@@]3(O)/C(=C\C)C(=O)O[C@]3(C)C[C@@H]1OC(=O)C(CO)CN1CCCC1C(=O)O)CC2=O` (stereo not given in full), with “inactive”; and `CC(C)c1cc2c(c(O)c1O)[C@@]13CCCC(C)(C)C1[C@@H](O)[C@@H]2OC3=O` (stereo not given in full), with “inactive”.
Then `CC1CC(O)/C=C/C(O)/C=C\C(=O)O1` (stereo not given), with “inactive”; and `C=C1C(=O)O[C@@H]2C[C@]3(C)[C@@H](CCC(C)=O)[C@@H]3C[C@H]12`, with “inactive”; and `C/C(=C\C(=O)C[C@@]12C(=O)O[C@]3(C)CC[C@H]1C[C@H]23)C(N)=O`, with “inactive”.
Regarding `C=C(COC(=O)CC(C)C)C1Cc2cc(C(C)=O)ccc2O1` (stereo not given), the compound was classed as inactive.
With `CN(C)CCC[C@]1(c2ccc(F)cc2)OCc2cc(C#N)ccc21`, the call was inactive.
Turning to `C=C1C(OC(C)=O)[C@@]23CCC4[C@](C)(C(=O)O)CCC[C@@]4(C)[C@]2(O)CC[C@H]1C3` (stereo not given in full), the call was inactive.
Then `CC(=O)OC1C(CO)OC(O[C@H]2[C@H](OC(=O)[C@]34CCC(C)(C)C[C@H]3C3=CCC5[C@@]6(C)CC[C@H](O[C@@H]7O[C@H](C(=O)O)[C@@H](O)[C@H](O[C@@H]8OC[C@@H](O)[C@H](O)[C@H]8O)[C@H]7O[C@@H]7O[C@H](CO)[C@H](O)[C@H](O)[C@H]7O)[C@@](C)(C=O)C6CC[C@@]5(C)[C@]3(C)C[C@H]4O)O[C@H](C)[C@H](OC3OC(C)C(OC4OCC(O)C(O)C4O)C(O)C3O)[C@@H]2O)C(O)C1O` (stereo not given in full), with “inactive”; and `O=C(O)c1cc(C(F)(F)F)ccc1N1CC[C@H](OCc2ccccn2)C1`, with “inactive”.
Then `C/C(=C\CCC(C)(C)O)CCO[C@@H]1O[C@H](CO[C@@H]2O[C@@H](C)[C@H](O)[C@@H](O)[C@H]2O)[C@@H](O)[C@H](O)[C@H]1O`, with “inactive”; and `O=[N+]([O-])c1cc(Cl)ccc1S(=O)(=O)N1CCN(Cc2ccccc2)CC1`, with “inactive”; and `CC1(C)C[C@H](O)C[C@@]2(C)[C@H]1[C@H](O)C=C1COC(=O)[C@@]12O`, with “inactive”.
In the case of `CC(=O)N[C@H]1[C@H](O[C@H]2CC[C@]3(C)C4CC=C5[C@@H]6CC(C)(C)CC[C@]6(C(=O)O)[C@H](O)C[C@@]5(C)[C@]4(C)CC[C@H]3C2(C)C)O[C@H](CO)[C@@H](O)[C@@H]1O` (stereo not given in full) it was “inactive”; in that of `CN[C@H](CNC(=O)N1CCC[C@@H]([C@@H](OCCNC(=O)OC)c2cccc(Cl)c2)C1)C[C@H]1CCCOC1`, “inactive”.
On to `COc1ccc(CC(=O)NCc2ccccc2-c2ccccc2C(=O)NCCc2cccnc2)cc1`, for which the compound was called inactive.
In the case of `COc1ccc(Oc2c(Cl)cnn(C3c4ccccc4-c4ccccc43)c2=O)cc1` it was “inactive”; in that of `COCCN1CCC(C(=O)NO)(S(=O)(=O)c2ccc(Oc3ccc(OC(F)(F)F)cc3)cc2)CC1`, “inactive”.
In the case of `CC(=O)O[C@@H]1[C@H](O[C@@H]2OC[C@](O)(CO)[C@H]2O)[C@@H](O[C@@H]2O[C@@H](C)[C@H](O)[C@@H](O[C@@H]3O[C@H](CO)[C@@H](O)[C@H](O)[C@H]3O)[C@H]2O)[C@H](OC(=O)[C@]23CCC(C)(C)C[C@H]2C2=CCC4[C@@]5(C)C[C@H](O)[C@H](O[C@@H]6O[C@H](C(=O)O)[C@@H](O)[C@H](O)[C@H]6O)[C@@](C)(C(=O)O)C5CC[C@@]4(C)[C@]2(C)CC3)O[C@@H]1C` (stereo not given in full) it was “inactive”.
Then `COC(=O)c1ccccc1O[C@@H]1O[C@H](CO[C@@H]2OC[C@@H](O)[C@H](O)[C@H]2O)[C@@H](O)[C@H](O)[C@H]1O`, with “inactive”; and `C[C@H](O)C(O)(C(=O)OCc1ccccc1NC(=O)CCC(N)C(=O)O)[C@H](C)O` (stereo not given in full), with “inactive”.

The values are drawn from PubChem BioAssay (NCATS).
